# Targets with a hit are over-represented here; the source holds about 7,900 in all. About 0.6% of all pairs of compound and target were hits. Values without a mark were called inactive.
# Assays:
# Test in all cases: log2 fold change, soluble protein after heating vs DMSO (PISA); higher = thermal stabilisation; K562 cells, 10 uM, 30 min; active = over 0.2 and 3.5 SD of the protein, either way, in both replicates (recomputed)
# bafetinib = compound: Cc1ccc(NC(=O)c2ccc(CN3CC[C@H](N(C)C)C3)c(C(F)(F)F)c2)cc1Nc1nccc(-c2cncnc2)n1 [bafetinib]
# Summary of the method: (§1)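 K562 cells at 2×10^6 cells/mL were treated for 30 min with 10 μM compound, and aliquots were heated for 3 min over 48°C-58°C before pooling. Extraction used PBS with 0.5% NP-40 at 4°C, and soluble protein was the supernatant after 21,000xg for 90 min, measured by TMTpro 16plex LC-MS/MS with channel sums equalised. Thermal stability values, relative to control samples and from duplicates, are log2 fold changes.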
# [1] = compound: Cc1cccc(CC(=O)N2CCc3c2ccc(-c2cn(C)c4ncnc(N)c24)c3F)n1
# Summary of the method: as §1
# nilotinib = compound: Cc1cn(-c2cc(NC(=O)c3ccc(C)c(Nc4nccc(-c5cccnc5)n4)c3)cc(C(F)(F)F)c2)cn1 [nilotinib]
# Summary of the method: as §1
# [2] = compound: Cc1nc(Nc2n[nH]c3c2CN(C(=O)N[C@H](CN(C)C)c2ccccc2)C3(C)C)c2sccc2n1
# Summary of the method: as §1
# dasatinib = compound: Cc1nc(Nc2ncc(C(=O)Nc3c(C)cccc3Cl)s2)cc(N2CCN(CCO)CC2)n1 [dasatinib]
# Summary of the method: as §1
# [3] = compound: Cc1ncc(-c2ccnc(Nc3ccc(S(C)(=O)=O)cc3)n2)n1C(C)C
# Summary of the method: as §1
# [4] = compound: Cn1cc(-c2ccc3c(c2)CCN3C(=O)Cc2cccc(C(F)(F)F)c2)c2c(N)ncnc21
# Summary of the method: as §1
# [5] = compound: Cn1cc(-c2ccc3nnc(C(F)(F)c4ccc5ncccc5c4)n3n2)cn1
# Summary of the method: as §1
# tipifarnib = compound: Cn1cncc1[C@@](N)(c1ccc(Cl)cc1)c1ccc2c(c1)c(-c1cccc(Cl)c1)cc(=O)n2C [tipifarnib]
# Summary of the method: as §1
# mubritinib = compound: FC(F)(F)c1ccc(/C=C/c2nc(COc3ccc(CCCCn4ccnn4)cc3)co2)cc1 [mubritinib]
# Summary of the method: as §1
# UniProt A1L0T0, sequence (A1L0T0 whole entry, looked up): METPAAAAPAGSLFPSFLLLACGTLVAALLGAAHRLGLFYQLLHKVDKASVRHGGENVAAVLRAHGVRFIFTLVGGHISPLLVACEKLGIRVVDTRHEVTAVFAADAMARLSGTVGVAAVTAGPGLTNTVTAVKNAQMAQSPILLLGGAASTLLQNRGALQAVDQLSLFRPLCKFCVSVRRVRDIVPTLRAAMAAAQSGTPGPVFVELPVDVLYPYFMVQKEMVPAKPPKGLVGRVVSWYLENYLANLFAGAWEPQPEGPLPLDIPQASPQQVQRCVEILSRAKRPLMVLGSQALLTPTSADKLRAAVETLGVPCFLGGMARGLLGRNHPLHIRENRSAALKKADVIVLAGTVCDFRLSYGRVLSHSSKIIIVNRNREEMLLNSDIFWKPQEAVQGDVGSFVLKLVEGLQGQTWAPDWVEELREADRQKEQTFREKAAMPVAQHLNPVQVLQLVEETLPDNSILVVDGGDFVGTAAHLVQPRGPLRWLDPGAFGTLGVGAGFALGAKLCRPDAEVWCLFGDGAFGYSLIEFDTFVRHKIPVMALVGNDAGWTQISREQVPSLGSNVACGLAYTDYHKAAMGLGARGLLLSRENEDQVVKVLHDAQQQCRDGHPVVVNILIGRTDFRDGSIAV
# UniProt Q9H9P8, sequence (Q9H9P8 whole entry, looked up): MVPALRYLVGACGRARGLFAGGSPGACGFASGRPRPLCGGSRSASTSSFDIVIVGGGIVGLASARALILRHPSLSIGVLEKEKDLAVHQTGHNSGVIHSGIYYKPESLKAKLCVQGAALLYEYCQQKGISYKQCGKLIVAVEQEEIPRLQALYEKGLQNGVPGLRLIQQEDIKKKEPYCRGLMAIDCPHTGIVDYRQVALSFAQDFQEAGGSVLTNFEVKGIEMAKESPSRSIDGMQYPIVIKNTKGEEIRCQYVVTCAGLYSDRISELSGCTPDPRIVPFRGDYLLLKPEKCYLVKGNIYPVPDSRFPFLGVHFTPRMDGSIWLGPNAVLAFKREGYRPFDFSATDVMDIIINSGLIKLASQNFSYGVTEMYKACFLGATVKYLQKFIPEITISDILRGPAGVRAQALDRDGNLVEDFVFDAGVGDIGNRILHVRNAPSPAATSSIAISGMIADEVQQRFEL
# UniProt O95819, sequence (O95819 whole entry, looked up): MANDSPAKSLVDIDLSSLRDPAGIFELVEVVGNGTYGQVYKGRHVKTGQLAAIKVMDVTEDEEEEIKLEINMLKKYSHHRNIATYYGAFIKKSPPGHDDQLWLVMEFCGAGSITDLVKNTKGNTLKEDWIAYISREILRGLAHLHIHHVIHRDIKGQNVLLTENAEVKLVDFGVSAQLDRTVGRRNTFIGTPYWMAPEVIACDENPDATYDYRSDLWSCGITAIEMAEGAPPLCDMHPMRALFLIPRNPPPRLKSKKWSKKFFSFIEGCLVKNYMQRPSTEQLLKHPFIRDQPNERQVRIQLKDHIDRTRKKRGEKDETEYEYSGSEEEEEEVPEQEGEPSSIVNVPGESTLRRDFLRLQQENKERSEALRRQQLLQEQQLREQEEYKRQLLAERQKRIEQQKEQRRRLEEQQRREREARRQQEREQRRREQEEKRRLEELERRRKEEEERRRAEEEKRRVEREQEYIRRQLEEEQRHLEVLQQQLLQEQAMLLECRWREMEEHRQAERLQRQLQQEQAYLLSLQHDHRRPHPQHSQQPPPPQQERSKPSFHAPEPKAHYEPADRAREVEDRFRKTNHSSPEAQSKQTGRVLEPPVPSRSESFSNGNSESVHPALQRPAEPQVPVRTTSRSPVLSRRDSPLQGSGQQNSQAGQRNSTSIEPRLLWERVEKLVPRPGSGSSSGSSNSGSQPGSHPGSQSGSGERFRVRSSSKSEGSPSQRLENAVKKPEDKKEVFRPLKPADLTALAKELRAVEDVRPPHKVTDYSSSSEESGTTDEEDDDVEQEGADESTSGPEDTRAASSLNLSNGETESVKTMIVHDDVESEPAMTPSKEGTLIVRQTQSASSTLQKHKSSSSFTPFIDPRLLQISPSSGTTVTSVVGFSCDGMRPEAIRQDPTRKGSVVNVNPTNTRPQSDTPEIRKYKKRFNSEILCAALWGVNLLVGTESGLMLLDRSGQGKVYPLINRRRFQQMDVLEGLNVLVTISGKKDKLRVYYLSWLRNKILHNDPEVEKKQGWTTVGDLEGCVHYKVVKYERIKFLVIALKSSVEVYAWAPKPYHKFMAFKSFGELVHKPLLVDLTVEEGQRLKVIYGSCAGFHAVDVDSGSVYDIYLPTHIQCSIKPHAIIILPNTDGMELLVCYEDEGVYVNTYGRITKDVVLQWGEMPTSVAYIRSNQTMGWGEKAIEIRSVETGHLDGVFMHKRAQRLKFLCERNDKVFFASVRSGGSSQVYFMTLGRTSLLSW
# UniProt Q8WV07, sequence (Q8WV07 whole entry, looked up): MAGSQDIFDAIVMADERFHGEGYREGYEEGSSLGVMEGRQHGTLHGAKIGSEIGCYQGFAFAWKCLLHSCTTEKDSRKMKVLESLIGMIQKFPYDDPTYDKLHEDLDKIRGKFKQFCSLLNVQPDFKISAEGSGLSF
# UniProt Q07820, sequence (Q07820 whole entry, looked up): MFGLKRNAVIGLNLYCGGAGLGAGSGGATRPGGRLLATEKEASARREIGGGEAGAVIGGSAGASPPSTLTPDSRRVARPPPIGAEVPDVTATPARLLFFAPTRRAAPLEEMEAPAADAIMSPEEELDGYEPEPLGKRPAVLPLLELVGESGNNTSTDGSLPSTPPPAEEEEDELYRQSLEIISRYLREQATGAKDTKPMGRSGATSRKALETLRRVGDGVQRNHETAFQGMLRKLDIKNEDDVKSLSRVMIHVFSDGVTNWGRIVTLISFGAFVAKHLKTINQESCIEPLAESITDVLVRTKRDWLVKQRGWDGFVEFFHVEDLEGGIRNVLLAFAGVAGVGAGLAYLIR
# UniProt Q9H6V9, sequence (Q9H6V9 whole entry, looked up): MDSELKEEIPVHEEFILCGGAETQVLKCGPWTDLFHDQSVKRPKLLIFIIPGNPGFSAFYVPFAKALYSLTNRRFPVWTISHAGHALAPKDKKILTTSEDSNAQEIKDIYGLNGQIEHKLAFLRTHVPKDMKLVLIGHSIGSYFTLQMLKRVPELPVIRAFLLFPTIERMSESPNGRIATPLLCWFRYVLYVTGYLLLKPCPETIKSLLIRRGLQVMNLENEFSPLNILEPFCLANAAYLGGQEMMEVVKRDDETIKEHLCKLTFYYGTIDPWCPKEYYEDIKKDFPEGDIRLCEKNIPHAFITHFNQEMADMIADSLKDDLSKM
# UniProt Q8N108, sequence (Q8N108 whole entry, looked up): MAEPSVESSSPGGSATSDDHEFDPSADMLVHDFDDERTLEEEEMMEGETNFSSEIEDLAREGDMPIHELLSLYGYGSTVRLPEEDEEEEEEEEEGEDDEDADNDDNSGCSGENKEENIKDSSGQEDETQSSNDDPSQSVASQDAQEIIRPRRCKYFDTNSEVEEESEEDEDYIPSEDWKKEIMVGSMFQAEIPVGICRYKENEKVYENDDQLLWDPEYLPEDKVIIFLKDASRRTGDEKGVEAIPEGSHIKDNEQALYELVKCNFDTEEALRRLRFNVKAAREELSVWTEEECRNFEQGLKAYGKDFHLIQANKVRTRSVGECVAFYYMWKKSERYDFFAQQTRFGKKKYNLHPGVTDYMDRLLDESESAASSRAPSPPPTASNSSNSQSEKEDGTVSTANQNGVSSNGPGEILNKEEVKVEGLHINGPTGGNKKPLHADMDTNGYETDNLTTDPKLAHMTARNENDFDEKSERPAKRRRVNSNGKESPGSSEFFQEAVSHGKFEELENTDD
# UniProt P02545, sequence (P02545 whole entry, looked up): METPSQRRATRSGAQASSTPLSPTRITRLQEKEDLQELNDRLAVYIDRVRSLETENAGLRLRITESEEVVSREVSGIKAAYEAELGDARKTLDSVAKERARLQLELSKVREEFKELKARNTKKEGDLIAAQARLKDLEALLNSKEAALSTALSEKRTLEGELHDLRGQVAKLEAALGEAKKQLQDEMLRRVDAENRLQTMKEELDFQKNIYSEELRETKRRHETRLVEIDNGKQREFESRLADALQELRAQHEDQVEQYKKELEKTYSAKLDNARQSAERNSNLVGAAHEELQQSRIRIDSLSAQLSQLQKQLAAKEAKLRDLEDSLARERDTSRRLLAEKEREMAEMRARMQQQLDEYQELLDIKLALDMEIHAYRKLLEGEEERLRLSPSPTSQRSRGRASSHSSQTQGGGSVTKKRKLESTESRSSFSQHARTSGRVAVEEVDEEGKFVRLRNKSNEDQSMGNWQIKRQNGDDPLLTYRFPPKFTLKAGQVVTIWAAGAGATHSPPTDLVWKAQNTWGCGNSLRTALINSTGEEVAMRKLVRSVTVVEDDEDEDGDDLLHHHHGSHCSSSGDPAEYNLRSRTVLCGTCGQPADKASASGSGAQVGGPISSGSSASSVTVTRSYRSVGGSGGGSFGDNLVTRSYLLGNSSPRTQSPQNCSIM
# UniProt Q9C0E8, sequence (Q9C0E8 whole entry, looked up): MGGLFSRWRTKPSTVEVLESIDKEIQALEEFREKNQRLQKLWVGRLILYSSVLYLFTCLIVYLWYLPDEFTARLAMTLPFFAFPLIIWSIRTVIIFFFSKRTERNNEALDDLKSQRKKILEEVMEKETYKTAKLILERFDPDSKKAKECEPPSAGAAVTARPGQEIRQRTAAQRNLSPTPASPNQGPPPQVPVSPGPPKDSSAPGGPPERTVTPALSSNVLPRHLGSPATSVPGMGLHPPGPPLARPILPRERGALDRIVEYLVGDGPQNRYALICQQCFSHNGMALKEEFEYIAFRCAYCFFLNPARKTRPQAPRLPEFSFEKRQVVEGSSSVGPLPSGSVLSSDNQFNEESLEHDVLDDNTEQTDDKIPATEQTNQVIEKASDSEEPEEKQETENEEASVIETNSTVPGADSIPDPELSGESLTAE
# UniProt Q96A72, sequence (Q96A72 whole entry, looked up): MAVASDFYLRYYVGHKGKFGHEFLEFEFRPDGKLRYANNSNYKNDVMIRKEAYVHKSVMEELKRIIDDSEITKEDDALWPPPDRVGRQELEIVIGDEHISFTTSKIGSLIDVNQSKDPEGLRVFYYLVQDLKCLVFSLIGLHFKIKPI
Target,log2 fold change (bafetinib),log2 fold change [1],log2 fold change (nilotinib),log2 fold change [2],log2 fold change (dasatinib),log2 fold change [3],log2 fold change [4],log2 fold change [5],log2 fold change (tipifarnib),log2 fold change (mubritinib)
ILK (UniProt Q13418),-0.038,-0.012,0.122,-0.024,-0.07,-0.002,0.027,0.005,-0.023,0.048
LDLR (UniProt P01130),0.005,-0.029,0.041,-0.027,0.056,-0.064,0.013,0.029,0.097,-0.082
LIMD1 (UniProt Q9UGP4),-0.143,0.017,0.023,-0.085,0.001,-0.008,0.021,-0.015,-0.071,0.012
KPNA6 (UniProt O60684),-0.071,0.078,-0.054,-0.038,-0.067,0.003,-0.098,-0.015,-0.033,-0.067
MAP4 (UniProt P27816),0.008,0.005,0.008,0.008,0.049,-0.01,-0.033,-0.029,0,-0.007
LONP2 (UniProt Q86WA8),-0.037,-0.054,0.26,-0.187,0.024,-0.065,0.055,-0.131,0.012,0.063
LRBA (UniProt P50851),-0.047,0.053,-0.067,-0.022,-0.061,0.014,0.047,0.002,-0.06,0.024
MAP4K4 isoform 3 (UniProt O95819),-0.068,0.029,-0.038,-0.094,-0.162,-0.09,-0.024,0.038,-0.027,0.021
LTN1 isoform 3 (UniProt O94822),-0.036,0.039,-0.079,-0.031,-0.122,-0.052,-0.09,-0.042,-0.151,-0.009
MAGI1 (UniProt Q96QZ7),-0.055,-0.023,0.015,-0.477 (active),0.039,-0.044,0.052,-0.079,0.079,-0.021
MAGEA8 (UniProt P43361),0.022,-0.265,-0.372 (active),-0.207,0.019,0.016,0.008,-0.003,-0.01,–
MAGOHB (UniProt Q96A72),-0.015,-0.007,-0.019,-0.042,0.007,0.138,-0.017,0.024,0,0.04
ITM2C (UniProt Q9NQX7),-0.064,-0.127,0.099,-0.018,0.024,0.127,0.09,0.038,0.039,–
L2HGDH (UniProt Q9H9P8),-0.089,-0.037,0.06,0.002,-0.046,-0.002,0.077,0.053,0.021,0.061
MAPK14 (UniProt Q16539),1.65 (active),-0.092,1.68 (active),0.123,1.05 (active),0.071,0.107,0.014,-0.102,0
MARK3 (UniProt P27448),0.033,0.108,-0.125,-0.718 (active),-0.104,-0.11,-0.062,-0.046,-0.013,-0.075
LNPK (UniProt Q9C0E8),-0.081,-0.035,-0.001,-0.009,0.052,-0.007,0.025,0.011,0.054,0.072
IWS1 (UniProt Q96ST2),0.018,-0.022,-0.024,0.092,-0.054,0.311 (active),-0.013,0.022,-0.021,0.035
LYN (UniProt P07948),0.26,0.008,0.062,-0.414 (active),-0.419 (active),-0.043,-0.06,0.034,-0.005,-0.003
MIER1 isoform 12 (UniProt Q8N108),-0.016,0.031,0.012,-0.083,-0.028,-0.061,0.056,-0.041,-0.004,0.052
ILVBL (UniProt A1L0T0),0.065,-0.049,0.074,0.011,-0.09,-0.025,0.247,-0.005,-0.047,0.041
KDM3B (UniProt Q7LBC6),-0.005,0.038,-0.009,-0.098,-0.136,0.042,-0.032,0.006,0.018,0.002
LMNA (UniProt P02545),-0.011,-0.025,0.065,-0.116,0.097,-0.179,-0.04,-0.043,0.064,-0.069
LTO1 (UniProt Q8WV07),-0.013,-0.004,-0.036,-0.072,0,0.039,-0.025,-0.02,-0.063,0.038
IK (UniProt Q13123),0.013,-0.01,-0.062,-0.067,-0.025,0.037,-0.007,-0.109,0.003,-0.067
MCL1 (UniProt Q07820),-0.181,-0.017,0.015,-0.053,0.068,-0.079,-0.021,-0.158,0.109,0.001
KIF13A (UniProt Q9H1H9),-0.033,-0.095,0.012,-0.01,-0.044,0.008,0.029,-0.032,-0.014,0.024
LDAH isoform 2 (UniProt Q9H6V9),-0.188,-0.027,0.175,-0.122,-0.215,-0.035,0.082,-0.025,0.076,0.094
LPIN3 isoform 2 (UniProt Q9BQK8),0.006,0.024,-0.005,-0.051,-0.128,0.038,0.06,0.002,0.008,0.089
MICOS13 (UniProt Q5XKP0),-0.114,0.014,-0.054,0.025,-0.085,0.001,0.046,0.056,-0.111,0.117

# Source: the supplement of paper PMC10849652
